Shown are actives, neighbours in structure and some others; about 2.2% of the full set was active somewhere.
NOD2-RIPK2 inh: NOD2-RIPK2 protein interaction inhibition; CHO BLA complementation NOD2-RIPK2, CCF4 ratio; inhibition, % at 4.98 µM; O43353; actives 0.38% (n = 360,000); in the data active = inhibition above about 21%;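 also: 0% = vehicle only and 100% = reference blocker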
GRK2 inh: blocks RNA aptamer binding to human GRK2; bead flow cytometry, FAM-aptamer displacement from GRK2; actives 0.59% (n = 330,000); P25098; inhibition of aptamer binding, % at 10 µM; AID 488847;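 active = inhibition of aptamer binding above 40%, roughly 3 SD of noise, on plates passing a quality check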;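 also: median bead fluorescence of bound FAM aptamer so fluorescent compounds give negative values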
TLR9-MyD88 inh: TLR9-MyD88 interaction inhibition; Q9NR96+Q99836; CHO BLA complementation TLR9-MyD88, CCF4 FRET ratio; inhibition, % at 4.98 µM; actives 0.21% (n = 340,000); AID 504734;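 active = inhibition above the mean over all tested compounds plus 3 SD, cut at about 21% in these data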;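 also: 0% = DMSO only wells and 100% = clavulanate BLA inhibitor control wells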
ANO1 block: inhibitors of mouse TMEM16A calcium-activated chloride channel; Q8BHY3; HEK293 TMEM16A/YFP iodide influx fluorescence, ionomycin; normalized B-score (activity score, 25-100; higher = stronger inhibition) at 10 µM; actives 1.2% (n = 310,000); AID 588511;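 active = ratio plate-corrected score three or more library SD toward inhibition, starting fluorescence score within five deviations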;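 also: score derived from kinetic fluorescence span divided by baseline fluorescence per well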
Target sequence (Q8BHY3 whole entry, looked up): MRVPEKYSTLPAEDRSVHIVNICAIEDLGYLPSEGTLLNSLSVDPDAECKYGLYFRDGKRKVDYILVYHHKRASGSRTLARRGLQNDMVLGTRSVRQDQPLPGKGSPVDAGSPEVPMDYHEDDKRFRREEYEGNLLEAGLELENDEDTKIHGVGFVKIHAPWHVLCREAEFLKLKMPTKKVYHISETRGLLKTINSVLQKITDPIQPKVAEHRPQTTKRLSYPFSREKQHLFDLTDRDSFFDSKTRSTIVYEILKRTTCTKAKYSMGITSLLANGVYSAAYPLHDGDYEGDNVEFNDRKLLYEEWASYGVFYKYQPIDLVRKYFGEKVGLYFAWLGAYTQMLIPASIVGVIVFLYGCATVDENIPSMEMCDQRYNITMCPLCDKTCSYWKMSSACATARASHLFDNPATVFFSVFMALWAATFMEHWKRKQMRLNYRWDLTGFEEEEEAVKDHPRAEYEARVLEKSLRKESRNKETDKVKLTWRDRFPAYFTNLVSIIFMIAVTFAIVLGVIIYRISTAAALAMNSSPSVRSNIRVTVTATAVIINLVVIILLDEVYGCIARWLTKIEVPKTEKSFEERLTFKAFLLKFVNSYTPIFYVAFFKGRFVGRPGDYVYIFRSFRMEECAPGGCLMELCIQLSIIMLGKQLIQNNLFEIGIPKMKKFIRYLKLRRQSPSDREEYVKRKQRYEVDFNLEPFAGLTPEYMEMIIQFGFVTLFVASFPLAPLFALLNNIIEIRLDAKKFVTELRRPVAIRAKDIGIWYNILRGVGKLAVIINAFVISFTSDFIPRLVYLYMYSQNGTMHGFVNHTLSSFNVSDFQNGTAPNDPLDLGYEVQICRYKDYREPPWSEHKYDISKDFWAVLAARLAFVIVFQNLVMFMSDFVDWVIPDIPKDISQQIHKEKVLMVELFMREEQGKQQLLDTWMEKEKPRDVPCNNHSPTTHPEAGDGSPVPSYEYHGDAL
ANO1 activ: activators or potentiators of mouse TMEM16A chloride channel | Q8BHY3 | HEK293 TMEM16A/YFP-H148Q/I152L, iodide quench fluorescence; stronger effect = lower value | B-score at 10 µM | actives 0.3% (n = 340,000);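 active = fluorescence-ratio B-score plate-corrected deviation score at least 3 library SD below zero, with starting fluorescence score within 5 deviations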;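 also: channel opened by trigger with iodide after compound preincubation; score built on the fluorescence ratio of max minus min over baseline; more negative score means more quench and so TMEM16A activation or potentiation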
TLR4 MyD88 comp: blocks binding of human TLR4 to MyD88 | actives 0.18% (n = 200,000) | O00206+Q99836 | HeLa CL3-4 TLR4/MyD88 BLA complementation, FRET ratio | inhibition, % at 8.4 µM; in the data active = inhibition above about 25%;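 also: 0% = vehicle and 100% = reference inhibitor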
GRK2 inh confirm: human GRK2 inhibition confirmation, cherry pick 1; aptamer displacement, % at 10 µM; AID 504451; bead-bound GRK2, FAM-aptamer displacement, flow cytometry; actives 4% (n = 2,000); shares compounds with GRK2 inh;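 active = aptamer displacement above 40%, near three times the noise of non-fluorescent compounds, on plates passing quality checks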;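 also: negative values mostly reflect intrinsic compound fluorescence rather than true enhancement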
Aptamer quench 1: fluorescent aptamer quenching in GRK2 counter-screen dose response | shares compounds with GRK2 inh | Fluorescent RNA aptamer beads, flow cytometry; stronger effect = higher value | fluorescence change (kMESF span), kMESF (concentration not given with the values) | 110 tested, under 10 active;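 active = compounds whose bead fluorescence drops by more than 37 kMESF across the dose range, marking them as dye quenchers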
Aptamer quench SP: aptamer fluorescence quenching in GRK2 counter-screen; AID 504580; shares compounds with GRK2 inh; 2,000 tested, under 10 active; Carboxyfluorescein RNA aptamer on beads, flow cytometry quenching; stronger effect = lower value; fluorescence response (% of DMSO), % at 10 µM;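 active = compounds that quench the bead-bound fluorescent RNA probe, cutting fluorescence to under half of the solvent control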;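 also: counterscreen run without GRK2 so only probe quenching by compound is measured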
GRK2 CP2: confirmation of human GRK2 inhibitors binding RNA aptamer site | inhibition of aptamer binding, % at 10 µM | AID 504782 | shares compounds with GRK2 inh | 360 tested, under 10 active | bead-bound GRK2, FAM-aptamer displacement, flow cytometry;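 active = inhibition of aptamer binding above 40%, about triple the noise seen with nonglowing compounds, on plates passing quality control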;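 also: negative values mostly come from compounds that fluoresce themselves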
FAM quench SP: quenches fluorescent RNA aptamer, GRK2 hit artifact; shares compounds with GRK2 inh; carboxyfluorescein RNA aptamer beads, flow cytometry quenching; stronger effect = lower value; fluorescence response vs DMSO, % at 10 µM; 360 tested, under 10 active; AID 588494;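 active = response vs DMSO under 50%, meaning signal dropped by over half, treated as fluorescence quencher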;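 also: labelled aptamer on streptavidin beads without GRK2 as a quench counter-screen; 100% = bead fluorescence of DMSO wells and lower means quenching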
FAM quench DR: quenches fluorescent RNA aptamer, GRK2 hit artifact. shares compounds with GRK2 inh. Bead-bound FAM RNA aptamer fluorescence quenching, flow cytometry; stronger effect = lower value. fluorescence ratio to DMSO, % at 11.1 µM. 35 tested, under 10 active;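 active = compounds that dim the fluorescent label, raw bead signal shifting by over 33 units between lowest and highest dose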
An asterisk follows results filed as active; i = inactive; . = not tested or not shown.

SMILES	NOD2-RIPK2 inh	GRK2 inh	TLR9-MyD88 inh	ANO1 block	ANO1 activ	TLR4 MyD88 comp	GRK2 inh confirm	Aptamer quench SP	others
COc1ccc(CCNC(=O)CN(C)S(=O)(=O)c2ccc(OC)cc2)cc1	-8	60*	-11	i	i	.	8	99
OC(c1ccc(-c2ccccc2)cc1)c1ncc(-c2ccccc2)[nH]1 (stereo unspecified)	5	.	.	.	.	.	.	.
CC(C)(C)NC(=O)C(c1ccc(C(F)(F)F)cc1)n1c(=O)c(-c2ccccc2)nc2ccccc21 (stereo unspecified)	-1	.	.	.	.	.	.	.
N[C@@H](C(=O)N[C@@H]1C(=O)N2C(C(=O)O)=C(Cl)CS[C@H]12)c1ccccc1	-3	0	0	i	i	1	.	.
CSCCC(C(=O)NCc1ccccc1)n1c(C2CCN(C(C)=O)CC2)nc2ccccc21 (stereo unspecified)	1	.	.	.	.	.	.	.
CCCCNC(=O)C1C(c2ccc(C(F)(F)F)cc2)=Nc2ccccc2N1C(=O)c1cccc2ccccc12 (stereo unspecified)	4	.	.	.	.	.	.	.
COCc1nc2oc3ccccc3c(=O)c2cc1C(=O)OC	1	2	5	i	i	.	.	.
CCN(CC(=O)Nc1c(F)cccc1F)C(=O)c1ccc2c(c1)C(=O)N(c1ccccc1C)C2=O	-4	.	-1	.	.	.	.	.
COCCN1C(=O)N[C@@H](c2cccc(F)c2)C(C(=O)OC)=C1C	7	91*	9	i	i	.	0	105
CC1CCC/C(=C\c2ccc(O)cc2)C1=O (stereo unspecified)	4	0	3	i	i	.	.	.
CC(C)c1ccc(/C=N/NC(=O)C(=O)NCCCN2CCOCC2)cc1	-4	0	-3	i	i	-1	.	.
CCC(=O)Nc1ccc(N2CCOCC2)c(S(=O)(=O)Nc2ccc(OC)cc2)c1	-10	0	-1	i	i	-9	.	.
O=C1C2C(c3cccc(/C=C/c4ccccc4)c3)CC=CC2C(c2ccc(C(F)(F)F)cc2)N1Cc1ccccc1 (stereo unspecified)	-1	0	1	i	i	.	0	103
CCCOc1ccc(CN(C(=O)c2cccc(OC)c2)C2CCS(=O)(=O)C2)cc1 (stereo unspecified)	4	99*	0	i	i	.	1	97
O=C(CNS(=O)(=O)c1ccc(Cl)c(C(F)(F)F)c1)NC1CCCCCC1	7	43*	-5	.	i	.	.	.	GRK2 CP2=13;FAM quench SP=100
Cc1nc2scc(C)n2c(=O)c1S(=O)(=O)N1CCN(c2cccc(C(F)(F)F)c2)CC1	-12	1	-2	i	i	.	.	.
O=C(CN1CCc2ccccc21)NC(=O)NCc1ccccc1	-8	42*	3	i	i	-6	70*	101	Aptamer quench 1=11;FAM quench DR=101
COc1ccc(Cl)cc1C(=O)NNC(=S)NC(=O)c1cc(-c2ccccc2)nc2ccccc12	-4	43*	0	i	i	-1	-2	109
CCOC(=O)c1ccccc1NC(=O)Cc1c(C(=O)O)n(C)c2ccccc12	6	50*	12	i	i	.	-2	95
Cc1nc(NC(=O)C(C)(C)C)sc1C(=O)Cn1cc(-c2ccc(C(C)(C)C)cc2)nn1	7	.	.	.	.	.	.	.
CC1(C(=O)Nc2ccc3c(c2)OCCO3)CN(S(C)(=O)=O)CC(=O)N1CCCn1ccnc1 (stereo unspecified)	4	.	.	.	.	.	.	.
CN(C(=O)Cc1c(C(=O)O)n(C)c2ccccc12)c1ccc(Cl)cc1	-3	9	8	i	i	.	0	98
C=CCOc1ccc2ccccc2c1CNn1c(C)n[nH]c1=S	8	78*	3	i	i	.	-15	99
O=C1CCCCN1CCCC(=O)N1CCCC(Nc2ccc(F)c(F)c2)C1 (stereo unspecified)	-6	0	-1	i	i	.	.	.
Clc1ccccc1N1CCN(Cc2ccco2)CC1	3	1	-3	i	i	.	.	.
SMILES	NOD2-RIPK2 inh	GRK2 inh	TLR9-MyD88 inh	ANO1 block	ANO1 activ	TLR4 MyD88 comp	GRK2 inh confirm	Aptamer quench SP	others
CCCNC(=O)Cn1nc(-c2ccccc2OC)ccc1=O	6	.	2	.	.	.	.	.
O=C(CSc1cn(CCNC(=O)c2ccccc2)c2ccccc12)NCc1ccco1	-1	72*	-9	i	i	-2	-3	103
COc1ccc(CNC(=O)CN2C(=O)NC(C)(c3ccc(Cl)cc3)C2=O)cc1 (stereo unspecified)	-7	54*	-8	i	i	.	-1	102
COC(=O)C1(C)COP(=O)(Nc2ccc(OC)cc2)OC1 (stereo unspecified)	10	.	.	.	.	.	.	.
COc1ccc(/C=C2\CCOC2=O)cc1	-6	0	4	i	i	8	.	.
O=C1c2cccc3cccc(c23)C(=O)N1CCO	-7	.	-3	.	.	.	.	.
COc1ccc(CCNC(=S)Nc2ccc(OC)cc2)cc1	-5	52*	-2	i	i	-1	-8	96
O=C(CSc1nc2[nH]ncc2c(=O)[nH]1)Nc1ccc(OC(F)(F)F)cc1	-4	65*	10	i	i	.	-2	102

High-throughput results from PubChem BioAssay.
